The text below walks through data of PubChem BioAssay (EPA / NIEHS).

In general, AC50 refers to the midpoint of the concentration-response curve, whichever way the signal moves.

“And” between values parts separate entries of the source, which are not always exact repeats. Equal entries are not always repeated. Where a structure was tested more than once in an assay, its records may differ in their call. The source made the active and inactive calls. Rule for the calls: active = hit-call score of the fitted dose curve at least 0.9, where 1 is the maximum; inactive = score below 0.9.

Read-out in test [1]: Vascular endothelial growth factor receptor 2 (Homo sapiens) (UniProt P35968)
The test is described as follows: BSK_4H_VEGFRII: BioMAP Diversity Plus: 4H Assay for Vascular endothelial growth factor receptor 2 (VEGFR2) Biomarker Activity (AID 2283031).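 For AC50: cell-surface VEGFR2 protein level quantified by ELISA.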 The settings on record: primary human endothelial cells (HUVEC); actives raise or lower the signal. An outline of the steps:
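ELISA read-out of VEGFRII in primary human umbilical vein endothelium, taken 24 h after chemical treatment. Responses are expressed relative to DMSO, with bidirectional fitting.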

Read-out in test [2]: Human Leukocyte Antigen - DR isotype (HLADR), HLA-DRA (gene 3122)
Description: BSK_BE3C_HLADR: BioMAP Diversity Plus: BE3C Assay for Human Leukocyte Antigen - DR isotype (HLADR) Biomarker Activity (AID 2283032). The following applies: primary human bronchial epithelial cells; actives raise or lower the signal. An outline of the steps:
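ELISA read-out of HLA-DR on human lung bronchial epithelial primary cells, measured 24 h post-dosing. Both increases and decreases were scored relative to DMSO vehicle.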

Read-out in test [3]: Vascular cell adhesion molecule 1 (VCAM1), VCAM1 (gene 7412)
The test is described as follows: BSK_4H_VCAM1: BioMAP Diversity Plus: 4H Assay for Vascular cell adhesion molecule 1 (VCAM1) Biomarker Activity (AID 2283033).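 For outcome: cell-surface VCAM-1 protein measured by ELISA.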 The settings on record: primary human endothelial cells (HUVEC); actives raise or lower the signal. An outline of the steps:
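ELISA read-out of VCAM-1 on human umbilical vein endothelium 24 hours after chemical dosing; gain or loss of signal was fitted relative to DMSO, with sulforhodamine B staining of parallel cultures flagging overt cytotoxicity.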

Read-out in test [4]: Monokine induced gamma interferon (MIG), CXCL9 (gene 4283)
Description: BSK_BE3C_MIG: BioMAP Diversity Plus: BE3C Assay for Monokine induced gamma interferon (MIG) Biomarker Activity (AID 2283035).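 For outcome: MIG protein measured by ELISA in BE3C cultures after 24 h of dosing.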 The following applies: primary human bronchial epithelial cells; actives raise or lower the signal. An outline of the steps:
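ELISA read-out of MIG in human lung bronchial epithelial primary cultures, 24 h post-dosing. Bidirectional curve fit vs DMSO baseline.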

Read-out in test [5]: Transforming growth factor beta 1 (TGFb1), TGFB1 (gene 7040)
Description: BSK_BE3C_TGFb1: BioMAP Diversity Plus: BE3C Assay for Transforming growth factor beta 1 (TGFb1) Biomarker Activity (AID 2283036;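 for outcome: TGF-b1 protein level measured by ELISA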). The following applies: primary human bronchial epithelial cells; actives raise or lower the signal. An outline of the steps: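 Primary human lung bronchial epithelial cells; compound exposure 24 h; TGF-b1 by ELISA; bidirectional fit, DMSO baseline. Parallel SRB total-protein staining for cytotoxicity.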

Read-out in test [6]: Plasminogen activator inhibitor-1 (PAI1), SERPINE1 (gene 5054)
The test is described as follows: BSK_BE3C_PAI1: BioMAP Diversity Plus: BE3C Assay for Plasminogen activator inhibitor-1 (PAI1) Biomarker Activity (AID 2283037). The settings on record: primary human bronchial epithelial cells; actives raise or lower the signal. An outline of the steps:
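Primary human lung bronchial epithelial cells; chemical dosing; 24 h; PAI-1 measured by ELISA; bidirectional fit referenced to DMSO as negative control.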

Read-out in test [7]: urokinase plasminogen activator (uPA), PLAU (gene 5328)
Description: BSK_BE3C_uPA: BioMAP Diversity Plus: BE3C Assay for urokinase plasminogen activator (uPA) Biomarker Activity (AID 2283038).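 For outcome: uPA protein level quantified by ELISA in cell cultures; uPA read one day after compound addition.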 The following applies: primary human bronchial epithelial cells; actives raise or lower the signal. An outline of the steps: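 Bronchial epithelial cells (human, primary); chemical 24 h; uPA by ELISA; bidirectional fit vs DMSO. SRB (0.1%, after 10% TCA fixation, 560 nm) in parallel cultures for cytotoxicity.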

Read-out in test [8]: Urokinase-type plasminogen activator receptor (uPAR), PLAUR (gene 5329)
Description: BSK_BE3C_uPAR: BioMAP Diversity Plus: BE3C Assay for Urokinase-type plasminogen activator receptor (uPAR) Biomarker Activity (AID 2283039).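 For outcome: uPAR protein level measured by ELISA on the cells; cells exposed to compound for one day before measurement.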 The settings on record: primary human bronchial epithelial cells; actives raise or lower the signal. An outline of the steps:
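Human bronchial epithelial primary cells; chemical exposure 24 h; uPAR by ELISA; bidirectional fit vs DMSO control.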

Read-out in test [9]: Interleukin-6 (IL6), IL6 (gene 3569)
The test is described as follows: BSK_CASM3C_IL6: BioMAP Diversity Plus: CASM3C Assay for Interleukin-6 (IL6) Biomarker Activity for (AID 2283040). The following applies: primary human coronary artery smooth muscle cells; actives raise or lower the signal.

Read-out in test [10]: Tissue plasminogen activator (tPA), PLAT (gene 5327)
Description: BSK_BE3C_tPA: BioMAP Diversity Plus: BE3C Assay for Tissue plasminogen activator (tPA) Biomarker Activity (AID 2283041).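 For outcome: tPA level quantified by ELISA one day after compound addition.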 The following applies: primary human bronchial epithelial cells; actives raise or lower the signal. An outline of the steps: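 Primary human lung bronchial epithelial cultures receive test chemical; after 24 h, tPA is quantified by ELISA, and gain or loss of signal is fitted bidirectionally relative to DMSO baseline.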

Read-out in test [11]: Interleukin-8 (IL8), CXCL8 (gene 3576)
The test is described as follows: BSK_CASM3C_IL8: BioMAP Diversity Plus: CASM3C Assay for Interleukin-8 (IL8) Biomarker Activity (AID 2283042).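 Note: IL-8 protein level quantified by ELISA.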 The following applies: primary human coronary artery smooth muscle cells; actives raise or lower the signal.

Read-out in test [12]: Human Leukocyte Antigen - DR isotype (HLADR), HLA-DRA (gene 3122)
Description: BSK_CASM3C_HLADR: BioMAP Diversity Plus: CASM3C Assay for Human Leukocyte Antigen - DR isotype (HLADR) Biomarker Activity (AID 2283043).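 Note: cell-surface HLA-DR protein level quantified by ELISA.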 The settings on record: primary human coronary artery smooth muscle cells; actives raise or lower the signal.

Read-out in test [13]: Macrophage colony-stimulating factor (MCSF), CSF1 (gene 1435)
Description: BSK_CASM3C_MCSF: BioMAP Diversity Plus: CASM3C Assay for Macrophage colony-stimulating factor (MCSF) Biomarker Activity (AID 2283044).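 Note: M-CSF protein amount quantified by ELISA after 24 h exposure.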 The settings on record: primary human coronary artery smooth muscle cells; actives raise or lower the signal.

Read-out in test [14]: Low-density lipoprotein receptor (LDLR), LDLR (gene 3949)
The test is described as follows: BSK_CASM3C_LDLR: BioMAP Diversity Plus: CASM3C Assay for Low-density lipoprotein receptor (LDLR) Biomarker Activity (AID 2283045).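 Note: LDLR protein level on the cell surface quantified by ELISA.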 The following applies: primary human coronary artery smooth muscle cells; actives raise or lower the signal.

Read-out in test [15]: Monocyte Chemoattractant Protein-1 (MCP1), CCL2 (gene 6347)
Description: BSK_CASM3C_MCP1: BioMAP Diversity Plus: CASM3C Assay for Monocyte Chemoattractant Protein-1 (MCP1) Biomarker Activity (AID 2283046).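 Note: MCP-1 level quantified by ELISA 24 h after dosing.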 The settings on record: primary human coronary artery smooth muscle cells; actives raise or lower the signal.

Test [16] is described as follows: BSK_CASM3C_Proliferation: Cell Proliferation Assessment in the BioMAP Diversity Plus: CASM3C Assay (AID 2283047).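 Note: sulforhodamine B total protein stain as relative cell number at 560 nm; sub-confluent cells exposed 48 h before staining; fitted both ways against DMSO so gain or loss of cell number.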 The following applies: primary human coronary artery smooth muscle cells.
Read-out in test [17]: Monokine induced gamma interferon (MIG), CXCL9 (gene 4283)
Description: BSK_CASM3C_MIG: BioMAP Diversity Plus: CASM3C Assay for Monokine induced gamma interferon (MIG) Biomarker Activity (AID 2283048).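 Note: MIG protein level measured by ELISA.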 The following applies: primary human coronary artery smooth muscle cells; actives raise or lower the signal.

Read-out in test [18]: serum amyloid A (SAA), SAA1 (gene 6288)
The test is described as follows: BSK_CASM3C_SAA: BioMAP Diversity Plus: CASM3C Assay for serum amyloid A (SAA) Biomarker Activity (AID 2283049).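 Note: SAA protein level quantified by ELISA.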 The settings on record: primary human coronary artery smooth muscle cells; actives raise or lower the signal.

The nature of test [19]: BSK_CASM3C_SRB: Viability Assessment in the BioMAP Diversity Plus: CASM3C Assay (AID 2283050).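 Note: total protein by SRB staining as cytotoxicity measure in parallel cultures.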 The following applies: primary human coronary artery smooth muscle cells.
Read-out in test [20]: Interferon-gamma inducible Protein 10 (IP10), CXCL10 (gene 3627)
The test is described as follows: BSK_BE3C_IP10: BioMAP Diversity Plus: BE3C Assay for Interferon-gamma inducible Protein 10 (IP10) Biomarker Activity (AID 2283034). The following applies: primary human bronchial epithelial cells; actives raise or lower the signal. A digest of the protocol:
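Chemical is dosed onto human lung bronchial epithelial primary cells, cultures are incubated 24 h, and IP-10 is then quantified by ELISA. Gain or loss of signal is fitted in both directions relative to DMSO.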

`O=C(CCCN1CCC(O)(c2ccc(Cl)cc2)CC1)c1ccc(F)cc1`: the outcome in test [1], in test [2], in test [4], in [5], in test [6] and in [7] was inactive. Moreover, the result in [8], in [9], in [10], in test [11], in [12] and in [13] was inactive. Further, the outcome in test [15], in test [17], in test [18] and in test [19] was inactive. Also, the AC50 in test [3] is 20 µM (active); in test [14], 9.2 µM (active); in test [16] it was 20 µM (active).
`CCCCCCCCCCCC`: the AC50 was 28 µM (active) in [1]; 5.83 µM (active) and 5.29 µM (active) in [2]; 33.4 µM (active) and 32.1 µM (active) in test [3]; 7.03 µM (active) and 6.14 µM (active) in test [20]; 9 µM (active) and 9.5 µM (active) in test [4]; 9.17 µM (active) and 6.53 µM (active) in test [6]. Besides, the result in [1], in test [7], in test [8], in [9], in test [10] and in [11] was inactive. The result in test [12], in [13], in test [14], in test [15], in [16] and in [17] was inactive. For the same compound, the outcome in test [18] and in test [19] was inactive.
Consider `CCCCCc1ccc(O)cc1`, for which the outcome in test [1] was inactive. For the same compound, the AC50 in [2] was 27.2 µM (active); in test [3], 24.9 µM (active); in test [4], 32.8 µM (active); in test [5] it was 20 µM (active); in [6] it was 20 µM (active); in [7] it was 27.2 µM (active). The AC50 in test [8] was 30.5 µM (active); in test [9] it was 20 µM (active); in [10], 11.6 µM (active); in [11] it was 20 µM (active); in [12] it was 12.8 µM (active); in test [13], 14.6 µM (active). Further, the AC50 in [14] is 10.4 µM (active); in test [15], 14 µM (active); in test [16], 11.6 µM (active); in [17], 15.4 µM (active); in [18], 12.7 µM (active); in test [19] it was 15.9 µM (active).
As to `COC1=CC(=O)C[C@@H](C)[C@]12Oc1c(Cl)c(OC)cc(OC)c1C2=O`, the outcome in test [1], in test [2], in test [3], in [20], in [4] and in test [5] was inactive. Moreover, the outcome in test [6], in [7], in [8], in test [9], in [11] and in [12] was inactive. For the same compound, the result in test [13], in [14], in test [17], in test [18] and in [19] was inactive. Besides, the AC50 in test [15] is 4.25 µM (active); in test [16] it was 7.06 µM (active).
For `COc1cc(OC)nc(NC(=O)NS(=O)(=O)Nc2ccccc2C(=O)N(C)C)n1`, the outcome in test [1], in test [2], in test [3], in [20], in [4] and in [5] was inactive. Besides, the result in test [6], in test [7], in test [8], in [9], in [10] and in [12] was inactive. The result in test [13], in [14], in [15], in test [16], in test [17] and in [18] was inactive. For the same compound, the result in [19] was inactive. Moreover, the AC50 in test [11] was 0.0224 µM (active).
